Experiments:
Assay in all cases: DAPPL (digital affinity profiling via proximity ligation, sequencing); 10 mM Tris-HCl pH 7.5, 50 mM NaCl, 1 mM DTT, 4% glycerol, room temperature, 30 min; GST-TFs on glutathione beads, 16-mer random dsDNA library, 0.1% formaldehyde crosslink after washing; high values mean tight binding
[1] = target: T1, FEV (Homo sapiens, UniProt Q99581 1-238); details: protein: recombinant; tags: N-terminal GST; dsDNA, one strand shown
T1 sequence: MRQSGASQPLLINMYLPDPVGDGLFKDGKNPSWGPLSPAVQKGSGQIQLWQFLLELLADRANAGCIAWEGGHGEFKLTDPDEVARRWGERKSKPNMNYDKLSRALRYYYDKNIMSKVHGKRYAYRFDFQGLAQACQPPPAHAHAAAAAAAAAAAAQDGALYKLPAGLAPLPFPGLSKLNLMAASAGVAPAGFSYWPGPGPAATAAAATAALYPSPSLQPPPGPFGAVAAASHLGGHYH
Summary of the method: (§1)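 Pools were built from human transcription factors expressed in yeast as GST fusions, captured on glutathione beads and DNA-barcoded, along with a tag-only sample. Incubation with 200 nmole of a 16-mer random double-stranded DNA library lasted 30 min at room temperature in Tris/NaCl/DTT/glycerol buffer, and was followed by washing, 0.1% formaldehyde crosslinking, proximity ligation, PCR amplification and Illumina NextSeq500 sequencing. Binding signal is the quotient of each hexamer's read frequency for a factor and its frequency for the tag-only sample.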

[2] = target: ETV5 (Homo sapiens, UniProt P41161 1-510); details: protein: recombinant; tags: N-terminal GST; dsDNA, one strand shown
Summary of the method: as §1

[3] = target: HSF1 (Homo sapiens, UniProt Q00613 1-529); details: protein: recombinant; tags: N-terminal GST; chain copies: 3; dsDNA, one strand shown
Summary of the method: as §1

[4] = target: T2, SPIC (Homo sapiens, UniProt Q8N5J4 1-248); details: protein: recombinant; tags: N-terminal GST; dsDNA, one strand shown
T2 sequence: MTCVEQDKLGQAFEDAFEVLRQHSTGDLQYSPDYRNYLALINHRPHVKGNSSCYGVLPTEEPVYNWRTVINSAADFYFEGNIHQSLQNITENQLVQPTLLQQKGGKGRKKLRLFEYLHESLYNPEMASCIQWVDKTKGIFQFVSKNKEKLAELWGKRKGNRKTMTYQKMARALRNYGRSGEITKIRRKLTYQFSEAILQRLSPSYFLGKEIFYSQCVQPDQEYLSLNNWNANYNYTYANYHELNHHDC
Summary of the method: as §1

[5] = target: ELF4 (Homo sapiens, UniProt Q99607 1-663); details: protein: recombinant; tags: N-terminal GST; dsDNA, one strand shown
Summary of the method: as §1

[6] = target: T3, ELK4 (Homo sapiens, UniProt P28324-2 1-405); details: protein: recombinant; tags: N-terminal GST; dsDNA, one strand shown
T3 sequence: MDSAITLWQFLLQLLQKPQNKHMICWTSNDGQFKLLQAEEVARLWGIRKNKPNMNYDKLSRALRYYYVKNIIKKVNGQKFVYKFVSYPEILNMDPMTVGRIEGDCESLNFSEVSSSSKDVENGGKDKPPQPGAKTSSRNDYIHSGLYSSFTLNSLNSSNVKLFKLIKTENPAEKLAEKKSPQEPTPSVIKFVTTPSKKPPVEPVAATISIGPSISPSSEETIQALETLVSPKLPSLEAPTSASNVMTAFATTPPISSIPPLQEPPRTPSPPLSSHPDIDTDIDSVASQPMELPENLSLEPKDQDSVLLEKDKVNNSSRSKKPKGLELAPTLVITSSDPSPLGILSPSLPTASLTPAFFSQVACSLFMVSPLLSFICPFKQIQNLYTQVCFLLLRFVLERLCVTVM
Summary of the method: as §1

[7] = target: T4, ETV2 (Homo sapiens, UniProt O00321 1-342); details: protein: recombinant; tags: N-terminal GST; dsDNA, one strand shown
T4 sequence: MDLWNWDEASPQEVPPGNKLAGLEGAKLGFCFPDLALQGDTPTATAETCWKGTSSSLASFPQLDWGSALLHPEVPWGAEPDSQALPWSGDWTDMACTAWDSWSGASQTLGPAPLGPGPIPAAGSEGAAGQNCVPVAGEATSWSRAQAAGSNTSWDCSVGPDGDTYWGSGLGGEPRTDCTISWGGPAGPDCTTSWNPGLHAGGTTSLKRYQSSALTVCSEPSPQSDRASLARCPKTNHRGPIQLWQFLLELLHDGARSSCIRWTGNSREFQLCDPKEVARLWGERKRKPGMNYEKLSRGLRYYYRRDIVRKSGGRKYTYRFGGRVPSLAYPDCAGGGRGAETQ
Summary of the method: as §1

[8] = target: T5, ELF3 (Homo sapiens, UniProt P78545 1-371); details: protein: recombinant; tags: N-terminal GST; dsDNA, one strand shown
T5 sequence: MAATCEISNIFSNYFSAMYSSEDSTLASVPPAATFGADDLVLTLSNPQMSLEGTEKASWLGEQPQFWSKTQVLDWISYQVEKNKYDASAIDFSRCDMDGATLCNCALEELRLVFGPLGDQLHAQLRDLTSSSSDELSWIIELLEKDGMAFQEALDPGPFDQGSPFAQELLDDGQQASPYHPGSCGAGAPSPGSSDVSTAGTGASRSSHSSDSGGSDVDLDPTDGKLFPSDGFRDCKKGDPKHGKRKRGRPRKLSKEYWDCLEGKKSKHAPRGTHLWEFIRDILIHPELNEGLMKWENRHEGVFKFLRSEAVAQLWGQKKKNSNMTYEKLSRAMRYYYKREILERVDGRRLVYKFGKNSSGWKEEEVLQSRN
Summary of the method: as §1

[9] = target: CRX (Homo sapiens, UniProt O43186 1-299); details: protein: recombinant; tags: N-terminal GST; dsDNA, one strand shown
Summary of the method: as §1

[10] = target: ETV1 (Homo sapiens, UniProt P50549 1-477); details: protein: recombinant; tags: N-terminal GST; dsDNA, one strand shown
Summary of the method: as §1

[11] = target: T6, ERF (Homo sapiens, UniProt P50548 1-548); details: protein: recombinant; tags: N-terminal GST; dsDNA, one strand shown
T6 sequence: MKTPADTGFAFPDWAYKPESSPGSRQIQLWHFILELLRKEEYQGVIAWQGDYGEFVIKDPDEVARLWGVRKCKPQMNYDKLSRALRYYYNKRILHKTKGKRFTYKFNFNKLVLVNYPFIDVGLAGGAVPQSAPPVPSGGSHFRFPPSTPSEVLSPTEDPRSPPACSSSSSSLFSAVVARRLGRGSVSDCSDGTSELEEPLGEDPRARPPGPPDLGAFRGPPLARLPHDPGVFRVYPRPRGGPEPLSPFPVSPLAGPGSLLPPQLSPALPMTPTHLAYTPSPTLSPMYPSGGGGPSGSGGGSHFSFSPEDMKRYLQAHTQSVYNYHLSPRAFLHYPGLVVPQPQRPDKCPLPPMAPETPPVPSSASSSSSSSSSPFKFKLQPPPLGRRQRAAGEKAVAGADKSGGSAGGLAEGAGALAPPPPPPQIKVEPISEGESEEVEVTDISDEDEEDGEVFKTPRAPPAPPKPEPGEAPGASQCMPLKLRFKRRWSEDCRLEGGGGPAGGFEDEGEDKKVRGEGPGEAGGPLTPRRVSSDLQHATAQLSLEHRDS
Summary of the method: as §1

[12] = target: T7, ETV3L (Homo sapiens, UniProt Q6ZN32 1-361); details: protein: recombinant; tags: N-terminal GST; dsDNA, one strand shown
T7 sequence: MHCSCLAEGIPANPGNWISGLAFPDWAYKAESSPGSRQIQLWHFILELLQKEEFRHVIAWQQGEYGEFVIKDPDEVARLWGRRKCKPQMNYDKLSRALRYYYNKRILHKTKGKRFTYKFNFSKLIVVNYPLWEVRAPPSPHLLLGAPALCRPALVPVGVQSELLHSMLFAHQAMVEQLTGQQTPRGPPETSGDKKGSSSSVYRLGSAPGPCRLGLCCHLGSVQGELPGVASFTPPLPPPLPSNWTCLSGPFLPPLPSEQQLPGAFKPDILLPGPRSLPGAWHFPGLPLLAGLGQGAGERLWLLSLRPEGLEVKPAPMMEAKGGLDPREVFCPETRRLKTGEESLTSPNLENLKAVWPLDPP
Summary of the method: as §1

[13] = target: T8, ETS2 (Homo sapiens, UniProt P15036 1-469); details: protein: recombinant; tags: N-terminal GST; dsDNA, one strand shown
T8 sequence: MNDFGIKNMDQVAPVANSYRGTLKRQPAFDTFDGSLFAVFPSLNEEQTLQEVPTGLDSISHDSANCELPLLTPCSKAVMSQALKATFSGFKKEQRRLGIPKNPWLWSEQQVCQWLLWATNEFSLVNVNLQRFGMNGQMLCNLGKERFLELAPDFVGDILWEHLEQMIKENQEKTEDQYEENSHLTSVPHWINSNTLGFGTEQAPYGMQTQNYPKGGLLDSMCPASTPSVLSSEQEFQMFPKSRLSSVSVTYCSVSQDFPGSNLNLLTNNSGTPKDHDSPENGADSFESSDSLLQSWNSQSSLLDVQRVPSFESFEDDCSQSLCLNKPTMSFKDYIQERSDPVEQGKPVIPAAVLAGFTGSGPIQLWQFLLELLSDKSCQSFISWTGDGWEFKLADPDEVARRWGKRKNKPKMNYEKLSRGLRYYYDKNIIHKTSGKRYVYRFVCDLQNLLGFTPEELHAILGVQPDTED
Summary of the method: as §1

[14] = target: T9, SPDEF (Homo sapiens, UniProt O95238 1-335); details: protein: recombinant; tags: N-terminal GST; dsDNA, one strand shown
T9 sequence: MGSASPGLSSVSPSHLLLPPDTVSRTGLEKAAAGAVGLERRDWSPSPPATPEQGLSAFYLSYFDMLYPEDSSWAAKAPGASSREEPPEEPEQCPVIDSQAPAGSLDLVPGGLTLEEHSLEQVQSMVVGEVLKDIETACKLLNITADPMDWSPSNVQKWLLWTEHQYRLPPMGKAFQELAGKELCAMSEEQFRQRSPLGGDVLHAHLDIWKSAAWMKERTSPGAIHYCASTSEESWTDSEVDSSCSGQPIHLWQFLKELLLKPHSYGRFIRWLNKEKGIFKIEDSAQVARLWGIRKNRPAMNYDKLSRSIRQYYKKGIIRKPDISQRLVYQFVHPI
Summary of the method: as §1

[15] = target: T10, ETV7 (Homo sapiens, UniProt Q9Y603 1-341); details: protein: recombinant; tags: N-terminal GST; dsDNA, one strand shown
T10 sequence: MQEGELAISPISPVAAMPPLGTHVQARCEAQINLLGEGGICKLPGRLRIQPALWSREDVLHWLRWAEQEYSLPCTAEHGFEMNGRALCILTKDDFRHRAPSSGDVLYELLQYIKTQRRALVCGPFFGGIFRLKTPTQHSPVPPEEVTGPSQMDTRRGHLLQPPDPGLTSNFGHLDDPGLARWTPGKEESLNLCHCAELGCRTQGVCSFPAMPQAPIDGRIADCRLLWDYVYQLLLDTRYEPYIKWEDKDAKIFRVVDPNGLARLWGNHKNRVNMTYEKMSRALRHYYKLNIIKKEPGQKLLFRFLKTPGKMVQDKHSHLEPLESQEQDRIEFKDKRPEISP
Summary of the method: as §1

[16] = target: T11, ELF5 (Homo sapiens, UniProt Q9UKW6-2 1-255); details: protein: recombinant; tags: N-terminal GST; dsDNA, one strand shown
T11 sequence: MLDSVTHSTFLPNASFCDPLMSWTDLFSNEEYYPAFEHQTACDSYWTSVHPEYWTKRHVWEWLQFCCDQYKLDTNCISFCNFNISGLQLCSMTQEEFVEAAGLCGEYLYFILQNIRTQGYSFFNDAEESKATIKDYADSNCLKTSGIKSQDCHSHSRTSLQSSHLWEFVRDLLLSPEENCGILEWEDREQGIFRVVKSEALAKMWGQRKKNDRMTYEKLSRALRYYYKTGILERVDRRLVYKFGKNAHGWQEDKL
Summary of the method: as §1

[17] = target: T12, ETV3 (Homo sapiens, UniProt P41162-2 1-143); details: protein: recombinant; tags: N-terminal GST; dsDNA, one strand shown
T12 sequence: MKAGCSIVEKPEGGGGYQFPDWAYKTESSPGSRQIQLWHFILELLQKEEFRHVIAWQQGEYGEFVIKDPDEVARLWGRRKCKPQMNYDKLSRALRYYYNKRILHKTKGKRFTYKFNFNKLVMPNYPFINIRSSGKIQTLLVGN
Summary of the method: as §1

[18] = target: ETV6 (Homo sapiens, UniProt P41212 1-452); details: protein: recombinant; tags: N-terminal GST; dsDNA, one strand shown
Summary of the method: as §1

Sequence of ELF4 (Q99607 whole entry): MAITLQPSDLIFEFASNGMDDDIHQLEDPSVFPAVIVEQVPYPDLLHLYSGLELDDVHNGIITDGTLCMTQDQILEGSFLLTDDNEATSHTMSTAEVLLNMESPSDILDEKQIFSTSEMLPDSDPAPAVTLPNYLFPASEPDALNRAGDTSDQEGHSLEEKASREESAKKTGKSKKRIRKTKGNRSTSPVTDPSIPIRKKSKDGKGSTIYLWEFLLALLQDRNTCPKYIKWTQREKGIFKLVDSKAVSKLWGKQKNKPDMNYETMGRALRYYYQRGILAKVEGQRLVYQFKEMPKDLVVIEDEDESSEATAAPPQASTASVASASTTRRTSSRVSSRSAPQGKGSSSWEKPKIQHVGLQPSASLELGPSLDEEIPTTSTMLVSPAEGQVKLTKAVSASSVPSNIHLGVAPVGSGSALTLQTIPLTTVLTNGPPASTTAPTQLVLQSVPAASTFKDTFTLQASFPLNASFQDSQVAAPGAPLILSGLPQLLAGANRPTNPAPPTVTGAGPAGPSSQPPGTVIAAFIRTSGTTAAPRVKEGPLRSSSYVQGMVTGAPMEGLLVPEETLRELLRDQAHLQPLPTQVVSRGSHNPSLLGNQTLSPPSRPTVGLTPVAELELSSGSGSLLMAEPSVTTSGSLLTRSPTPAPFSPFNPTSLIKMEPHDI
Sequence of ETV5 (P41161 whole entry): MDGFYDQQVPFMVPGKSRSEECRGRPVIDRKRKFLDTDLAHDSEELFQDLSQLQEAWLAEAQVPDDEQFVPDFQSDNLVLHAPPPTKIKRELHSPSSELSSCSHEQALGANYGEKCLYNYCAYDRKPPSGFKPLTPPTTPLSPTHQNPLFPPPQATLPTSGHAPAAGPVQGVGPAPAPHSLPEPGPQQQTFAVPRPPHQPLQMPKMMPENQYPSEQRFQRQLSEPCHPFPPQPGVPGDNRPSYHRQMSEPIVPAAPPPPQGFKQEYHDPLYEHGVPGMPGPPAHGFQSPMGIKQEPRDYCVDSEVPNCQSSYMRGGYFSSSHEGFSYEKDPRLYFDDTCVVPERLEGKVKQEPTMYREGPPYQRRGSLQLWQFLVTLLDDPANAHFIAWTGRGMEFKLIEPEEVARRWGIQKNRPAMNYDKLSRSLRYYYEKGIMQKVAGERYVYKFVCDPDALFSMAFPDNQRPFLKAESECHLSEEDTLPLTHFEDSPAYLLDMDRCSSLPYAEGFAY
Sequence of HSF1 (Q00613 whole entry): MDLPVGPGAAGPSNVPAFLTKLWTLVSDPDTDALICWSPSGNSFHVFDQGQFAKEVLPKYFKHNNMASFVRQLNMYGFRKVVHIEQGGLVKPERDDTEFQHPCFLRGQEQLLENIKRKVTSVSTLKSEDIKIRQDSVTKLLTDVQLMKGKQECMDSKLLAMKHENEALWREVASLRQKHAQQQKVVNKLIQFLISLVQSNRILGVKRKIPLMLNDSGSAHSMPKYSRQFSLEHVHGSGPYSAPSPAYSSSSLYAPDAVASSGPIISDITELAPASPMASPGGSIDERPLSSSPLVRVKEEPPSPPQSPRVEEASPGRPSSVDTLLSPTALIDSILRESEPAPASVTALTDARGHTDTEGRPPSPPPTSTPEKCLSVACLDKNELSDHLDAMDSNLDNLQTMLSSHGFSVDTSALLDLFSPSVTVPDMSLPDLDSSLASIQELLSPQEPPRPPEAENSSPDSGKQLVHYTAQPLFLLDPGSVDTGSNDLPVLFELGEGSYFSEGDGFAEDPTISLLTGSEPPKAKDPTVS
Sequence of CRX (O43186 whole entry): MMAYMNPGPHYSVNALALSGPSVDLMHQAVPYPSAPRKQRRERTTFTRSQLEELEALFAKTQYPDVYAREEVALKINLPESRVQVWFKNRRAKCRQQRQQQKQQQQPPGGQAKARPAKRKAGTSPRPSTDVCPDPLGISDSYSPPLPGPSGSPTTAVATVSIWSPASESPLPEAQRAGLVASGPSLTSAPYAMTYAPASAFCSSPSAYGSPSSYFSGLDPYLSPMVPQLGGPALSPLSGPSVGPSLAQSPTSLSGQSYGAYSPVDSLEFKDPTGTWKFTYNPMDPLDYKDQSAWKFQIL
Sequence of ETV6 (P41212 whole entry): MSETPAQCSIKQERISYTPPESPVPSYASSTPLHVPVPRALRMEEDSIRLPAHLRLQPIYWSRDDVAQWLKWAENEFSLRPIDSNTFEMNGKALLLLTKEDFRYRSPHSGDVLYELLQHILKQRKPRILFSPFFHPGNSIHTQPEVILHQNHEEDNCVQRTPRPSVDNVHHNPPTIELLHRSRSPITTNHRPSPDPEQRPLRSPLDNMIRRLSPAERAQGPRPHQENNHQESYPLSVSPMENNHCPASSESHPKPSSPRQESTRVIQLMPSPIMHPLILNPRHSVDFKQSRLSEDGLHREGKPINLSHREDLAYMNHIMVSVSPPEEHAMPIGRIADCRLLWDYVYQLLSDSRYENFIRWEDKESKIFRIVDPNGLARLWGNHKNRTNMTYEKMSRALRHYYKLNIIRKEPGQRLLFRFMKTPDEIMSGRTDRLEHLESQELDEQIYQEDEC
Sequence of ETV1 (P50549 whole entry): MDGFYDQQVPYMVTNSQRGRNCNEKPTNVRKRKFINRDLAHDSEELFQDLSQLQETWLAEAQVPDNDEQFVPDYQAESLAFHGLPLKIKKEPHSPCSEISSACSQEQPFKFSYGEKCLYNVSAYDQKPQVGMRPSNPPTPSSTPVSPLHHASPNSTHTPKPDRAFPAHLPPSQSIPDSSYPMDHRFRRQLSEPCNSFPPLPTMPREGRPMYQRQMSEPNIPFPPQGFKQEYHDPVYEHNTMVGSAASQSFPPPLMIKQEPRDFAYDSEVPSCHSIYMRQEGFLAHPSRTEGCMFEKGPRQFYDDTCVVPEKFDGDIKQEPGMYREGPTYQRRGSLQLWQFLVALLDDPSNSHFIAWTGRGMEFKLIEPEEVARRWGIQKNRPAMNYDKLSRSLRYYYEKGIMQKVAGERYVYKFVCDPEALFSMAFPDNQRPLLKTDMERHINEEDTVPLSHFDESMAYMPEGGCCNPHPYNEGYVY

Sequence	binding signal [1]	binding signal [2]	binding signal [3]	binding signal [4]	binding signal [5]	binding signal [6]	binding signal [7]	binding signal [8]	binding signal [9]	binding signal [10]	binding signal [11]	binding signal [12]	binding signal [13]	binding signal [14]	binding signal [15]	binding signal [16]	binding signal [17]	binding signal [18]
TGGTTT	1.54 fold enrichment (6-mer frequency, TF over GST control)	1.71 fold enrichment (6-mer frequency, TF over GST control)	1.4 fold enrichment (6-mer frequency, TF over GST control)	1.67 fold enrichment (6-mer frequency, TF over GST control)	1.54 fold enrichment (6-mer frequency, TF over GST control)	1.52 fold enrichment (6-mer frequency, TF over GST control)	1.34 fold enrichment (6-mer frequency, TF over GST control)	1.5 fold enrichment (6-mer frequency, TF over GST control)	1.5 fold enrichment (6-mer frequency, TF over GST control)	1.69 fold enrichment (6-mer frequency, TF over GST control)	1.53 fold enrichment (6-mer frequency, TF over GST control)	1.51 fold enrichment (6-mer frequency, TF over GST control)	1.54 fold enrichment (6-mer frequency, TF over GST control)	1.49 fold enrichment (6-mer frequency, TF over GST control)	1.44 fold enrichment (6-mer frequency, TF over GST control)	1.54 fold enrichment (6-mer frequency, TF over GST control)	1.52 fold enrichment (6-mer frequency, TF over GST control)	1.67 fold enrichment (6-mer frequency, TF over GST control)
GAACTA	1.25 fold enrichment (6-mer frequency, TF over GST control)	1.33 fold enrichment (6-mer frequency, TF over GST control)	1.32 fold enrichment (6-mer frequency, TF over GST control)	1.48 fold enrichment (6-mer frequency, TF over GST control)	1.21 fold enrichment (6-mer frequency, TF over GST control)	1.25 fold enrichment (6-mer frequency, TF over GST control)	1.31 fold enrichment (6-mer frequency, TF over GST control)	1.23 fold enrichment (6-mer frequency, TF over GST control)	1.13 fold enrichment (6-mer frequency, TF over GST control)	1.37 fold enrichment (6-mer frequency, TF over GST control)	1.25 fold enrichment (6-mer frequency, TF over GST control)	1.27 fold enrichment (6-mer frequency, TF over GST control)	1.33 fold enrichment (6-mer frequency, TF over GST control)	1.31 fold enrichment (6-mer frequency, TF over GST control)	1.3 fold enrichment (6-mer frequency, TF over GST control)	1.36 fold enrichment (6-mer frequency, TF over GST control)	1.34 fold enrichment (6-mer frequency, TF over GST control)	1.36 fold enrichment (6-mer frequency, TF over GST control)

Source: publication PMC7862700, “An all-to-all approach to the identification of sequence-specific readers for epigenetic DNA modifications on cytosine”
